{"source": "paper PMC5540273", "about": "(PLoS ONE, 2017);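 further: KINOMEscan kinase panel screen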", "data": [{"tested_on": "GRK4", "settings": "concentration: 1 μM, replicates: in singlicate; n = 1", "units": {"%Inh": "%"}, "values": [{"smiles": "O=C(Nc1n[nH]c2cc(-c3ccoc3)ccc12)C1CC1", "note": "[SB-738481]", "%Inh": 44}, {"smiles": "Cl.c1ccc(-c2ccc3c(Nc4ccc5[nH]ccc5c4)ccnc3c2)nc1", "note": "[GW440138]", "%Inh": 0}, {"smiles": "COc1ccc(-c2coc3ccc(-c4nnc(SCc5ccc(OC)c(C(F)(F)F)c5)o4)cc23)cc1", "%Inh": 0}, {"smiles": "COc1cc2c(cc1OCCN1CCNCC1)ncc1c3ccc(C#N)cc3[nH]c21", "%Inh": 88}, {"smiles": "CN(c1ccc(NC(=O)Nc2cc(C(F)(F)F)ccc2F)cc1)c1ccnc(Nc2ccc(S(N)(=O)=O)cc2)n1", "note": "[GW809893]", "%Inh": 25}, {"smiles": "Cn1cc(-c2ccc3c(c2)CCN3C(=O)Cc2cccc(F)c2)c2c(N)ncnc21", "note": "[GSK2603358]", "%Inh": 0}, {"smiles": "CN(C)Cc1ccc(-c2ccc3c(Nc4ccc(Oc5ccccn5)cc4)ccnc3c2)o1", "note": "[GW567148]", "%Inh": 0}, {"smiles": "c1ccc(-c2n[nH]cc2Nc2ccnc3ccccc23)nc1", "note": "[GW694077]", "%Inh": 81}, {"smiles": "COc1ccc(CNC(=O)NC2CCN(c3ccnc(Nc4ccc(F)cc4)n3)CC2)cc1", "note": "[GSK1379788]", "%Inh": 0}, {"smiles": "COc1cc(Nc2nccc(-c3c(-c4cccc(NC(=O)c5c(F)cccc5F)c4)nn4ncccc34)n2)cc(OC)c1OC", "note": "[GSK327238]", "%Inh": 0}, {"smiles": "CCCCc1nn2ncccc2c1-c1ccnc(Nc2ccc(N3CCN(C)CC3)cc2)n1", "note": "[GW684941]", "%Inh": 16}, {"smiles": "CC(C)c1nc(-c2cccc(NS(=O)(=O)c3c(F)cccc3F)c2F)c(-c2ccnc(Nc3ccc(N4CCOCC4)nc3)n2)s1", "note": "[GSK2008607]", "%Inh": 0}, {"smiles": "NCCCC(NC(=O)c1cc(Br)c(-c2ccnc3[nH]ccc23)s1)c1ccccc1.O=C(O)C(F)(F)F.O=C(O)C(F)(F)F", "note": "(centres unmarked) [GSK1287544]", "%Inh": 57}, {"smiles": "CN(C)S(=O)(=O)c1cc(-c2ccc3nccc(-c4cccc(S(N)(=O)=O)c4)c3c2)cnc1N", "note": "[GSK1669921]", "%Inh": 12}]}, {"tested_on": "GRK7", "settings": "concentration: 1 μM, replicates: in singlicate; n = 1", "units": {"%Inh": "%"}, "values": [{"smiles": "Nc1ncc(-c2cccnc2)c2scc(-c3ccc4c(c3)CCN4C(=O)Cc3ccccc3)c12", "note": "[GSK683281]", "%Inh": 0}, {"smiles": "c1ccc(Oc2ccc(Nc3ccnc4cc(-c5ccc(CNCCN6CCOCC6)o5)ccc34)cc2)nc1", "note": "[GW567145]", "%Inh": 0}, {"smiles": "Cl.Cl.NCC(NCc1ccc(-c2ccnc3[nH]ccc23)s1)c1ccccc1", "note": "(centres unmarked) [GSK1321565]", "%Inh": 83}, {"smiles": "CCn1c(-c2nonc2N)nc2c(C#CC(C)(C)O)nc(OC[C@H](N)c3ccccc3)cc21", "note": "[GSK943949]", "%Inh": 30}, {"smiles": "O=C(Nc1cccc(-c2nn3ncccc3c2-c2ccnc(Nc3ccccc3)n2)c1)c1c(F)cccc1F", "note": "[GSK198271]", "%Inh": 0}, {"smiles": "CCS(=O)(=O)c1ccc(OC)c(Nc2nccc(-c3c(-c4cccc(NC(=O)c5c(F)cccc5F)c4)nn4ncccc34)n2)c1", "note": "[GSK326180]", "%Inh": 0}, {"smiles": "C[C@@H](Oc1cc(-n2cnc3cc(-c4ccnc(NCCS(C)(=O)=O)c4)ccc32)sc1C(N)=O)c1ccccc1Cl", "note": "[GSK907232]", "%Inh": 0}, {"smiles": "Oc1cc(Nc2ccnc3cc(I)ccc23)ccc1F", "note": "[GW552771]", "%Inh": 0}, {"smiles": "Nc1ncc(-c2ccc3nccc(-c4ccncc4)c3c2)cc1S(=O)(=O)N1CCOCC1", "note": "[GSK1627798]", "%Inh": 0}, {"smiles": "Cl.Cl.NCC(C(=O)Nc1cc(Br)c(-c2ccnc3[nH]ccc23)s1)c1ccccc1", "note": "(centres unmarked) [GSK1269851]", "%Inh": 13}, {"smiles": "COc1ccc(Nc2nccc(N3CCC(NC(=O)Nc4cccc(OC)c4)C3)n2)cc1", "note": "(centres unmarked) [GSK1379742]", "%Inh": 0}, {"smiles": "Cc1cccc(NC(=O)Nc2ccc(Oc3ncnc4ccn(C)c34)cc2)c1", "%Inh": 0}, {"smiles": "O=C(Nc1ccccc1F)NC1CCN(c2ccnc(Nc3ccc(F)cc3)n2)CC1", "note": "[GSK1379800]", "%Inh": 0}, {"smiles": "COc1cccc(C2=C(Nc3ccc(Cl)c(C(=O)O)c3)C(=O)NC2=O)c1", "note": "[SB-390769]", "%Inh": 0}, {"smiles": "O=c1[nH]cc(-c2ccc(N3CCOCC3)cc2)c2sc(-c3cn[nH]c3)cc12", "note": "[GSK2276055]", "%Inh": 0}, {"smiles": "COc1ccc(Nc2nccc(NCCNC(=O)c3cc4ccccc4s3)n2)cc1", "note": "[GSK1379896]", "%Inh": 0}, {"smiles": "O=C(Nc1cccc(-c2nn3ccccc3c2-c2ccnc(Nc3cccc(C(F)(F)F)c3)n2)c1)c1c(F)cccc1F", "note": "[GSK292658]", "%Inh": 3}, {"smiles": "COc1cccc(-c2ccc3c(NC(=O)C4CC4)n[nH]c3n2)c1", "note": "[SB-710903]", "%Inh": 0}]}]}
